Assay outcomes: PubChem BioAssay, several laboratories
CYP2C19 inhib – blockers of cytochrome P450 2C19 activity – biochemical, luminescence, ADME assay, primary screen. 96,000 compounds, 21% hits. AID 778, 2007. inhibition, % at 5 µM. CYP2C19 Supersomes, luciferin-H EGE luminescence, 30 min. P33261;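 active = CYP2C19 inhibition above a set limit at 5 µM in the primary screen, cut at about 50% in these data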
CYP2C9 act – human CYP2C9 activators, primary screen, biochemical, luminescence | recombinant CYP2C9, luciferin-H conversion; stronger effect = higher value; factor 1 = untreated enzyme, 0 = blocked | 96,000 compounds, 1.4% hits | activation factor at 5 µM | Cytochrome P450 2C9 (Homo sapiens), P11712 | AID 1024, 2008;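 active = activation factor of 2 or more for CYP2C9 at a 5 µM dose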
Cav32 inh – Cav3.2 calcium influx blockers – cell-based, Fluo-4 calcium fluorescence, FDSS, MLSMR library, primary screen. Voltage-dependent T-type calcium channel subunit alpha-1H (Homo sapiens), O95180. Cav3.2-expressing cells; stronger effect = lower value. B-score at 10 µM. 100,000 compounds, 4% hits. AID 449739, 2010;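 active = single-dose well whose peak fluorescence ratio is a statistical outlier from its plate by either plate-standardised score or position-corrected B-score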
CYP2C19 act – human CYP2C19 activators, primary screen, biochemical, luminescence. recombinant CYP2C19, luciferin-H EGE luminescence; stronger effect = higher value; 0 = fully inhibited enzyme, 1 = untreated enzyme. activation factor at 5 µM. 96,000 tested, under 10 active;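 active = activation factor of at least 2 at 5 µM in the primary screen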
CYP2C9 inhib – blockers of cytochrome P450 2C9 activity – biochemical, luminescence, ADME assay, primary screen | P11712 | CYP2C9 Supersomes, luciferin-H conversion | inhibition, % at 5 µM | 96,000 compounds, 20% hits;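 active = blocking of liver enzyme CYP2C9 beyond about 50% at 5 µM, limit read from the data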
A number is an active result; n = inactive; x = not tested or not shown. Shown are actives, neighbours in structure and some others; about 27% of the full set was active somewhere.

SMILES | CYP2C19 inhib | CYP2C9 act | Cav32 inh | CYP2C19 act | CYP2C9 inhib
CC(=O)Oc1ccc(/C=c2\sc3ncnn3c2=O)cc1 | n | n | n | n | n
CCOC(=O)c1ccccc1-c1csc(NS(=O)(=O)c2ccc(Cl)cc2)n1 | n | n | -9.16 | n | 98.9
O=C(Nc1nc2ccccc2s1)C1CC(=O)N(c2ccc(Br)cc2)C1 (stereo not given) | n | n | n | n | n
Cn1nc(C(=O)Nc2cccnc2)c2ccccc2c1=O | n | n | n | n | n
CCS(=O)(=O)NCCc1csc(-c2ccccc2)n1 | 72.8 | n | n | n | n
Cc1cc2ccccc2nc1SCC(=O)N1CCCC1 | n | n | n | n | n
Cc1ccc(SCc2[nH]nc3c2C2(CCSCC2)C(C#N)=C(N)O3)cc1 | n | n | n | n | n
COc1cc2c(c(OC)c1CC=C(C)C)C[C@H](c1ccc(O)cc1O)CO2 | x | x | n | x | x
CCCn1c(SCC(=O)NCc2ccco2)nnc1C(C)C | n | n | n | n | n
CC(C)C1N=C(c2ccc3c(c2)OCO3)CC(c2ccccc2O)N1 (stereo not given) | 54.2 | n | n | n | 61.2
Cc1ccccc1OCc1nnc(SCC(=O)Nc2ccc3c(c2)OCO3)n1C | 76.0 | n | n | n | n
O=C1Nc2ccc(S(=O)(=O)N3CCCC3C(=O)O)c3cccc1c23 (stereo not given) | n | n | n | n | n
O=C(Cc1cccs1)N1CCN(c2nc(-c3ccc(Cl)cc3)cs2)CC1 | 65 | n | n | n | 91
CCCc1n[nH]c2c1/C(=N\O)CCC2 | n | n | n | n | n
CC1(C)NC(=O)N(CC(=O)OCC(=O)Nc2cccc(F)c2)C1=O | n | n | n | n | n
CC(C)OCCCn1c(=N)c(C(N)=S)cc2c(=O)n3ccccc3nc21 | 79 | n | n | n | n
Cc1ccccc1C(=O)c1cccn1CC(=O)N1CCCCCC1 | n | n | n | n | n
Cc1ccc(CNC(=O)CCc2nc3ccccc3c(=O)[nH]2)cc1 | n | n | n | n | n
COc1ccc2nc3oc(C(=O)N4CCC(C(N)=O)CC4)cc3cc2c1 | n | n | n | n | n
CCOc1cc(S(=O)(=O)NC2CC2)c(OCC)cc1-n1cnnn1 | 79.9 | n | n | n | 95.3
Cc1ccc(Cl)cc1N(Cc1ccc(C(=O)NCc2cccnc2)cc1)S(=O)(=O)c1ccccc1 | n | n | x | n | 58.5
O=C(NCC1CCCO1)c1ccc(N2CCCCC2)nc1 (stereo not given) | n | n | n | n | n
Fc1ccc(-c2nnn(Cc3nc4ccccc4s3)n2)cc1 | 89 | n | n | n | n
Clc1nnc(N/N=C/c2ccccc2)c2ccccc12 | n | n | n | n | n
COc1cc(OC)cc(C(=O)Nc2ccccc2C(=O)N2CCCC2)c1 | n | n | n | n | n
SMILES | CYP2C19 inhib | CYP2C9 act | Cav32 inh | CYP2C19 act | CYP2C9 inhib
Cc1nc(CN2CCCC2=NC#N)n(-c2ccccc2)n1 | n | n | n | n | n
COC(=O)c1ccc(NC(=S)Nc2ccccc2)cc1 | 52 | n | n | n | n
CC(C)NC(=O)c1ccccc1NC(=O)CN(c1ccc2c(c1)OCO2)S(C)(=O)=O | n | n | n | n | 82
COc1ccc2c(C(=O)CN3CCC(C)CC3)c[nH]c2c1 | n | n | n | n | n
CC1C(c2ccccc2)N(C)C(c2ccccc2)CC1(O)c1ccccc1 (stereo not given) | 65 | n | -6.8 | n | n
COc1ccc(C(=O)/C=C(\C)NCc2ccc3c(c2)OCO3)cc1 | n | n | n | n | n
O=c1c(=O)n(O)c2ccccc2n1O | n | n | n | n | n
CCCC1(CCC)NC(=O)N(CC(=O)Nc2ccccc2OC)C1=O | n | n | n | n | n
c1ccc2c(c1)oc1c(NCCCn3ccnc3)ncnc12 | 80 | n | n | n | 92
CC(C)CCn1c(SCC(N)=O)nc2c1c(=O)n(C)c(=O)n2C | n | n | n | n | n
CC(C(=O)N1CCN(C=O)CC1)N1C(=O)c2ccccc2C1=O (stereo not given) | n | n | n | n | n
O=C(CSc1nnc(-c2cccs2)n1Cc1ccco1)Nc1ccc2c(c1)OCO2 | n | n | n | n | 63
Cc1nc2ccc(NC(=O)Cn3cnc4c3c(=O)n(C)c(=O)n4C)cc2s1 | n | n | x | n | n
CCCC(c1nnnn1CC1CCCO1)N1CCN(c2cc(Cl)ccc2C)CC1 (stereo not given) | 95.5 | n | x | n | 88.7
Cc1nn(CC(=O)Nc2ccccn2)c(C)c1[N+](=O)[O-] | n | n | n | n | n
Cc1cccc(C)c1N1CCN(c2ccc3nnc(C(F)(F)F)n3n2)CC1 | 64 | n | n | n | 89
COc1ccccc1NC(=S)NCc1ccco1 | 64 | n | n | n | n
O=c1oc(-c2ccco2)nc2sc3c(c12)CCCC3 | x | x | n | x | x
Cc1cc(C(F)(F)F)nc(SCC(=O)Nc2cc(C)on2)n1 | 51.6 | n | n | n | n
C=CCSc1nnc(NC(=O)CSc2nc3ccccc3o2)s1 | 58.8 | n | x | n | 82.3
C=CCOc1nc2c(c(=O)n(Cc3ccc(Cl)c(Cl)c3)c(=O)n2C)n1C | x | x | n | x | x
COc1cc2c(cc1NC(=O)CSc1nnc(Cc3cccs3)n1C)oc1ccccc12 | n | n | n | n | 57
CCn1c2ccccc2c2cc(NC(=O)CCCN3C(=O)CCC3=O)ccc21 | n | n | n | n | n
Cc1ccc(NC(=O)Cn2nc([N+](=O)[O-])c(Br)c2C)cc1C | n | n | n | n | n
N#C/C(=C\c1ccc(F)cc1)c1n[nH]c(Cn2cncn2)n1 | n | n | n | n | 58
SMILES | CYP2C19 inhib | CYP2C9 act | Cav32 inh | CYP2C19 act | CYP2C9 inhib
O=C(NCC1CCCO1)c1c(O)c2c([nH]c1=O)CCCC2 (stereo not given) | n | n | n | n | n
CCOc1ccccc1CN1C(=O)NC(C)(c2ccccc2)C1=O (stereo not given) | 93.8 | n | n | n | n
CCCC1=C(C(=O)OCC)C(c2ccc(N(C)C)cc2)n2ncnc2N1 (stereo not given) | n | n | n | n | n
CN(C)c1ccc(-c2noc(-c3ccccc3O)n2)cc1 | n | n | n | n | n
COc1ccc(S(=O)(=O)N2CCN(C(=O)NC3CCCCC3)CC2)cc1OC | n | n | n | n | n
Cc1nn(C)cc1C1C2=C(CC(C)(C)CC2=O)OC2=C1C(=O)CC(C)(C)C2 | x | x | n | x | x
